Experimental data from PubChem BioAssay.
Where “and” joins values, the source holds several entries; their conditions need not be identical. Equal entries are not always repeated. Results filed as inconclusive are left out. Calls of active or inactive are those of the source.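 Rule for the calls, unless noted: active = thallium flux through the channel raised or lowered by more than 3 SD from vehicle-only wells, actives on both sides; inactive = the rest.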

Legend:
[1] = P. berghei load reduction in hepatocytes – cell-based, HepG2, luciferase luminescence, HepG2 viability, primary screen (AID 624349; in the data active = parasite load remaining mostly below about 12%, no sharp cut-off; inactive = mostly above about 10%;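 note: 100% = mean of DMSO negative control wells on the same plate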); details: P. berghei liver stage in HepG2, luciferase luminescence, concentration not given here; parasite load remaining: stronger effect = lower value; viability: measured here: HepG2 viability without parasites
[2] = signal quenchers or enhancers, Cy5 substrate/SSB – biochemical, NIH Clinical Collection, E. coli SSB, artefact control for HCV NS3 helicase inhibitor project (AID 743268; call rule not given here); details: Cy5-oligo bound E. coli SSB, fluorescence interference
[3] = tested on: Hepatitis C virus NS3 helicase; assay: blockers of NS3h binding to DNA – biochemical, fluorescence polarization, NIH Clinical Collection, primary screen (AID 743270; call rule not given here); details: NS3 helicase binding to Cy5-dT15 DNA, stronger effect = higher value, concentration not given here
[4] = biological target: Single-stranded DNA-binding protein (Escherichia coli (strain K12)) (UniProt P0AGE0); assay: SSB-ssDNA binding inhibitors – biochemical, fluorescence polarization, NIH Clinical Collection, counter-screen for HCV NS3 helicase inhibitor project (AID 743271; in the data active = inhibition above about 28%); details: E. coli SSB-DNA binding, stronger effect = higher value, concentration not given here
[5] = compounds distorting NS3 helicase fluorescence signal – biochemical, NIH Clinical Collection, artefact control for HCV NS3 helicase inhibitor project (AID 743272; call rule not given here;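 note: HCV NS3 helicase with a Cy5 labelled single stranded DNA probe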); details: fluorescence interference counterscreen, HCV NS3 helicase assay; stronger effect = lower value
[6] = viability loss with induced miR-34 in A549 – imaging, A549 dox-inducible miR-34, nuclei and caspase counts, primary screen (AID 1347080;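 active = compounds whose cell count with miR-34 switched on is under 0.7 times the count with it off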); details: A549 miR-34 inducible, Hoechst nuclei count, 48 h
[7] = galactose survival enhancers in mitochondrial complex I cybrids – cell-based, galactose medium, ATP luminescence, primary screen (AID 1645843;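 active = z-score of at least 1.8 in each of two replicates, scored against plate mean and spread of sample wells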;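 note: positive z means more ATP and so rescue of galactose-driven cybrid death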); details: complex I mutant cybrid cells, 72 h, stronger effect = higher value
F380Y = assay: BK channel mutant inhibitors and activators – cell-based, U2OS BacMam, thallium flux, beta subunits, selectivity assay, profiling panel (AID 1259406); details: U2OS BacMam BK variants, at 30 µM;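 note: initial slope of Thallos dye fluorescence rise after thallium is added; log ratio against the mean of 0.3% DMSO vehicle wells on the same plate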
F380Y/beta1 = assay: as above; details: U2OS BacMam BK variants, at 30 µM
F380Y/beta2Delta = assay: as above; details: U2OS BacMam BK variants, at 30 µM
F380Y/beta4 = assay: as above; details: U2OS BacMam BK variants, at 30 µM
R275C = assay: as above; details: U2OS BacMam BK variants, at 30 µM
R275C/beta1 = assay: as above; details: U2OS BacMam BK variants, at 30 µM
R275C/beta2Delta = assay: as above; details: U2OS BacMam BK variants, at 30 µM
R275C/beta4 = assay: as above; details: U2OS BacMam BK variants, at 30 µM
R275C/Slo1WT/beta2 = assay: as above; details: U2OS BacMam BK variants, at 30 µM
[8] = biological target: Calcium-activated potassium channel subunit alpha-1 (Homo sapiens) + Leucine-rich repeat-containing protein 26 (Homo sapiens) (UniProt Q12791+Q2I0M4); assay: as above; details: U2OS BacMam BK variants, F380Y/Slo1WT/gamma1, at 30 µM
Chain of Calcium-activated potassium channel subunit alpha-1 (Homo sapiens) + Leucine-rich repeat-containing protein 26 (Homo sapiens) (Q2I0M4 whole entry, looked up, one chain of several): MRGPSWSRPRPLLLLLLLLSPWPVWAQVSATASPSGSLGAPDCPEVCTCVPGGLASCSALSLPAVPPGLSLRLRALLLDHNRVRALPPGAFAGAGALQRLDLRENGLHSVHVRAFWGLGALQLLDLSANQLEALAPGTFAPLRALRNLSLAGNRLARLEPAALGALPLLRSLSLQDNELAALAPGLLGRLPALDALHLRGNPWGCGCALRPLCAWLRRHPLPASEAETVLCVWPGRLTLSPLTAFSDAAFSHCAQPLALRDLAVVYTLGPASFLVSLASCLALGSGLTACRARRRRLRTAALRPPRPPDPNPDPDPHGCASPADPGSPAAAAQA

[9] = viability loss in pontine glioma line – cell-based, SU-DIPG-XIII, MIPE4.0, CellTiter-Glo, qHTS, dose response (AID 1347061; cut-off not given, nearly all actives have AC50 up to about 37 µM;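 note: cells exposed to compound for 48 hours before readout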); details: CellTiter-Glo ATP luminescence
[10] = viability loss in pontine glioma line – cell-based, JHH-DIPG-1, MIPE4.0, CellTiter-Glo, qHTS, dose response (AID 1347062; cut-off not given, nearly all actives have AC50 up to about 27 µM); details: JHH-DIPG-1 viability, CellTiter-Glo ATP luminescence
[11] = growth inhibition of DIPG cells – cell-based, MIPE4.0 library, CellTiter-Glo luminescence, qHTS (AID 1347066; cut-off not given, nearly all actives have AC50 up to about 30 µM;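 note: cells exposed to compound for 48 hours before readout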); details: SU-DIPG-VI viability, CellTiter-Glo ATP luminescence
[12] = tested on: Neuropilin-2 / VEGF-C interaction (human); assay: small molecules blocking Neuropilin-2/VEGF-C interaction – biochemical, microplate binding format, z-score (AID 743281; call rule not given here); details: microplate NRP2/VEGF-C binding assay; stronger effect = lower value
[13] = modulation of C. elegans fzo-1 (AID 1259413; call rule not given here;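 note: fzo-1 mutant C. elegans worms in liquid wells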); details: C. elegans fzo-1 modulator screen, mean read-out; stronger effect = higher value
[14] = tested on: Aerobactin synthetase IucA (Klebsiella pneumoniae hvKP1); assay: IucA enzyme inhibition, primary screen, biochemical, Spectrum library (AID 1346200; call rule not given here;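 note: 100% = wells without compound and 0% = wells lacking enzyme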); details: malachite green pyrophosphate, A620, at 8 µM, stronger effect = lower value
[15] = biological target: NAD(+) hydrolase SARM1 (Homo sapiens) (UniProt Q6SZW1); assay: blocking NAD cleavage by SARM1 SAM-TIR – cell lysate, NAD-Glo luminescence (AID 1508614;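 active = compound whose remaining NAD level is above about 45 nM, limit read from the data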;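 note: higher remaining NAD means stronger inhibition of SARM1 NADase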); details: SAM-TIR HEK293T lysate NADase, at 1 µM, stronger effect = higher value
Chain of NAD(+) hydrolase SARM1 (Homo sapiens) (Q6SZW1 whole entry, looked up, the tested form may be a part): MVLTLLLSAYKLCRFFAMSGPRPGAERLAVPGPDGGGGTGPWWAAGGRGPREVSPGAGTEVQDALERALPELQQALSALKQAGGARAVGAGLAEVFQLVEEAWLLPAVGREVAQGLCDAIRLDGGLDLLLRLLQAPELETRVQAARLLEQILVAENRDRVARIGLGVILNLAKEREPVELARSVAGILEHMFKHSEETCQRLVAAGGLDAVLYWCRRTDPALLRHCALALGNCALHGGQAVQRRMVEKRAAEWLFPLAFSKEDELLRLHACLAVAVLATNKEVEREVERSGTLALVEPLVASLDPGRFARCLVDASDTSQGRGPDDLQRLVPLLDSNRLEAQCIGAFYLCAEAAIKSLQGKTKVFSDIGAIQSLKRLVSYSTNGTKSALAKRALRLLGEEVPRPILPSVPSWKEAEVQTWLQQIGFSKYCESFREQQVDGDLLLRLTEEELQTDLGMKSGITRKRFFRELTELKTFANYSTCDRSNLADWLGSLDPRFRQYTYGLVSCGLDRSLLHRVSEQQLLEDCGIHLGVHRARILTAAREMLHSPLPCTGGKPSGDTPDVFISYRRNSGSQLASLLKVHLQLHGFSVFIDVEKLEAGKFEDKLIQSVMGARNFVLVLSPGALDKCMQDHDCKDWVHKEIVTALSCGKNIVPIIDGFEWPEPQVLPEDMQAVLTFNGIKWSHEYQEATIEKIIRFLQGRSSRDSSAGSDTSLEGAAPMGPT

[16] = biological target: Mitogen-activated protein kinase 7 (Homo sapiens) (UniProt Q13164); assay: Gal4-ERK5 driven luciferase induction – cell-based, HTS, primary screen (AID 1508626;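 active = luciferase signal above three times the same-plate solvent-only control wells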;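 note: luciferase driven by Gal4-ERK5 fusion binding five Gal4 sites before minimal TATA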); details: HeLa Gal4-ERK5 transactivation, 18 h, at 5 µM, stronger effect = higher value
Chain of Mitogen-activated protein kinase 7 (Homo sapiens) (Q13164 whole entry, looked up, the tested form may be a part): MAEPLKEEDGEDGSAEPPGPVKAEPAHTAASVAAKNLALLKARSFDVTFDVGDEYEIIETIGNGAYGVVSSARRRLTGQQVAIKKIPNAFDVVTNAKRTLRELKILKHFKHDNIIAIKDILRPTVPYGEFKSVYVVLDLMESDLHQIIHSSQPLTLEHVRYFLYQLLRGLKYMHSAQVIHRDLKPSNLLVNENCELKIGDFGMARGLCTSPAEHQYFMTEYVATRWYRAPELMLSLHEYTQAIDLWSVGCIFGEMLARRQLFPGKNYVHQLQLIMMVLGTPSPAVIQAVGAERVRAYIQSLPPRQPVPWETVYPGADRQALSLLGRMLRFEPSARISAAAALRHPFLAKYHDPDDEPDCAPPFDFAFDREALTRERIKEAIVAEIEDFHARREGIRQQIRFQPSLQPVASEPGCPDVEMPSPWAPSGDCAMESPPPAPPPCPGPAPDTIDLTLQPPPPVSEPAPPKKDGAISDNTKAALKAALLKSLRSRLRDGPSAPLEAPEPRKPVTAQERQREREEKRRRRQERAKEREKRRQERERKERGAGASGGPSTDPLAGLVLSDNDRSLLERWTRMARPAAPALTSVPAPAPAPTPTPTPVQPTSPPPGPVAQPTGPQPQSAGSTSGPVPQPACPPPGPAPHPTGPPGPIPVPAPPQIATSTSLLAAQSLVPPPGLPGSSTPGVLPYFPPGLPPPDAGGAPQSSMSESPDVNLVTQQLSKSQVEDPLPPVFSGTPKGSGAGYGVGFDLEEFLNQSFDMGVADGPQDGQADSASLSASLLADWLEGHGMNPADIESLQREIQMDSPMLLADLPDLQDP

[17] = measured here: relative caspase fold change +Dox/-Dox
[18] = measured here: total cells with miR-34 induction, stronger effect = lower value
[19] = measured here: total cells without miR-34 induction

Clc1ccc(CON=C(Cn2ccnc2)c2ccc(Cl)cc2Cl)c(Cl)c1
inactive: parasite load remaining [1] 2.5% | fluorescence ratio [2] 0.95 | inhibition [3] 13.1% | inhibition [4] 7.6% | fluorescence ratio [5] 1 | fold change ([6]; stronger effect = lower value) 1.28 | z-score [7] -1.88 | log fold change Tl+ flux (F380Y) -0.0332 | log fold change Tl+ flux (F380Y/beta1) -0.00723 | log fold change Tl+ flux (F380Y/beta2Delta) -0.00783 | log fold change Tl+ flux (F380Y/beta4) -0.00465 | log fold change Tl+ flux (R275C) -0.0645 | log fold change Tl+ flux (R275C/beta2Delta) -0.0303 | log fold change Tl+ flux (R275C/beta4) 0.02 | log fold change Tl+ flux (R275C/Slo1WT/beta2) 0.0197
3280: cell count [6, 18]
0.637: fold change [6, 17]
54.6%: viability [1]
2560: cell count [6, 19]
active: log fold change Tl+ flux (R275C/beta1) 0.329

C[C@]12CCC(=O)C[C@@H]1CC[C@@H]1[C@@H]2CC[C@@]2(C)[C@H]1CC[C@]2(C)O
inactive: parasite load remaining [1] 79.1% | fluorescence ratio [2] 1.04 | inhibition [3] -0.4% | inhibition [4] -3.18% | fluorescence ratio [5] 0.92 | log fold change Tl+ flux (F380Y) 0.00819 | log fold change Tl+ flux (F380Y/beta1) -0.00468 | log fold change Tl+ flux (F380Y/beta2Delta) 0.0319 | log fold change Tl+ flux (F380Y/beta4) 0.0289 | log fold change Tl+ flux [8] 0.0101 | log fold change Tl+ flux (R275C) -0.0214 | log fold change Tl+ flux (R275C/beta1) 0.0156 | log fold change Tl+ flux (R275C/beta2Delta) 0.0537 | log fold change Tl+ flux (R275C/beta4) 0.00195 | log fold change Tl+ flux (R275C/Slo1WT/beta2) 0.012
70.4%: viability [1]

C[C@]12CCC(=O)C=C1CC[C@@H]1[C@@H]2CC[C@@]2(C)[C@H]1CC[C@]2(C)O
active: log fold change Tl+ flux (F380Y/beta4) -0.105
inactive: parasite load remaining [1] 82.1% | fluorescence ratio [2] 1.03 | inhibition [3] 0.4% | inhibition [4] -2.41% | fluorescence ratio [5] 0.97 | outcome [9] | outcome [10] | outcome [11] | log fold change Tl+ flux (F380Y) -0.0714 | log fold change Tl+ flux (F380Y/beta1) 0.0212 | log fold change Tl+ flux (F380Y/beta2Delta) -0.0632 | log fold change Tl+ flux [8] 0.0144 | log fold change Tl+ flux (R275C) -0.0155 | log fold change Tl+ flux (R275C/beta1) 0.014 | log fold change Tl+ flux (R275C/beta2Delta) 0.0131 | log fold change Tl+ flux (R275C/beta4) 0.00989 | log fold change Tl+ flux (R275C/Slo1WT/beta2) -0.0244
78%: viability [1]

Cc1ccc(-c2nc3ccc(C)cn3c2CC(=O)N(C)C)cc1
80.3% and 64.4%: viability [1]
9130: cell count [6, 18]
9550: cell count [6, 19]
2.59: fold change [6, 17]
inactive: parasite load remaining [1] 37% and 120% | fluorescence ratio [2] 1.04 | inhibition [3] -1.98% | inhibition [4] -2.41% | fluorescence ratio [5] 1.01 | z-score [12] -0.569 | mean signal [13] 258 | activity remaining [14] 101% | fold change ([6]; stronger effect = lower value) 0.956 | remaining NAD [15] 10 nM | luciferase signal [16] 44 AU | z-score [7] 1.03 | log fold change Tl+ flux (F380Y) -0.0187 | log fold change Tl+ flux (F380Y/beta1) 0.0272 | log fold change Tl+ flux (F380Y/beta2Delta) 0.00568 | log fold change Tl+ flux (F380Y/beta4) -0.00795 | log fold change Tl+ flux [8] -0.0144 | log fold change Tl+ flux (R275C) -0.0227 | log fold change Tl+ flux (R275C/beta1) -0.0502 | log fold change Tl+ flux (R275C/beta2Delta) -0.00561 | log fold change Tl+ flux (R275C/beta4) 0.00879 | log fold change Tl+ flux (R275C/Slo1WT/beta2) 0.00818
